Results reported in PubChem BioAssay (NCATS).
Values joined by “and” are separate entries in the source; they are usually repeats but may differ in a detail not shown here. Identical values can stand only once. Records with an inconclusive call do not appear. Active and inactive are the calls of the source. Unless noted, the call rests on the fitted dose curve; in most records, active means well fitted curve in the direction sought with a large enough effect; inconclusive means small, poorly fitted or top-dose-only effect, or another doubt; inactive means no such curve, though single readings can be large; an effect the other way counts as inactive or inconclusive.

Columns and labels:
[1] = molecular target: Mitogen-activated protein kinase 10 (Mus musculus) (UniProt Q61831); assay: JNK3 AlphaScreen Assay (AID 530; active means well fitted curve in either direction with a large enough effect, not every such curve was filed as active;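 further: kinase came from lysate of stimulated human HepG2 cells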; further: potency means the concentration at half of the fitted maximal effect)
How it was run: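 Kinase buffer: 20 mM Tris-HCl pH 7.6, 10 mM MgCl2, 1 mM DTT, 0.1 mM Na3VO4, 0.01% Tween-20; ATP 10 uM. Substrate biotin-GST-cJun(1-79), enzyme from activated HepG2 lysates. Detection by Ser73 phospho-antibody AlphaScreen.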

[2] = Cell Viability - HUV-EC-C (AID 542);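 further: cells exposed to compound for 40 hours; on the % scale 0 is the no-effect control and ±100 the full control effect; nearly all actives have a fitted effect of over 35% in size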
How it was run: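 Luminescent ATP read-out (CellTiter-Glo, 20 min room temperature) after 40 hr compound treatment of HUV-EC-C cells at 37 °C. Concentration-response data fitted with the standard Hill equation to give AC50; tamoxifen and doxorubicin served as positive controls.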

[3] = Cell Viability - H-4-II-E (AID 543);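 further: cells exposed to compound for 40 hours; on the % scale 0 is the no-effect control and ±100 the full control effect; nearly all actives have a fitted effect of over 35% in size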
How it was run: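 qHTS, rat hepatoma H-4-II-E, 1500 cells/well; 40 hr compound exposure, 37 °C; CellTiter-Glo ATP luminescence after 20 min RT; AC50 by standard Hill fit.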

[4] = Cell Viability - SH-SY5Y (AID 544);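 further: cells exposed to compound for 40 hours; nearly all actives have a fitted effect of over 55% in size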; further: potency means the concentration at half of the fitted maximal effect
How it was run: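 SH-SY5Y, 1500 cells/well, 5 hr pre-incubation 37 °C; cpd 40 hr 37 °C; CellTiter-Glo 20 min RT; luminescence (ATP) read. qHTS concentration-response, Hill fit → AC50. Tamoxifen, doxorubicin as positive controls.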

[5] = Cellular Toxicity (caspase-3) HepG2 (AID 654);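 further: cells exposed to compound for 16 hours before reading; 0% = DMSO alone and 100% = caspase signal from 100 µM tamoxifen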
How it was run: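 Luminescent Caspase-Glo 3/7 readout after 16 hr compound exposure of human hepatocellular carcinoma HepG2 cells at 37 °C; qHTS concentration-response, normalized DMSO = 0%, 100 uM tamoxifen = 100%; AC50 by standard Hill equation.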

[6] = Cellular Toxicity (caspase-3) Jurkat (AID 655);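 further: cells exposed to compound for 16 h at 37 °C before reading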
How it was run: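 Jurkat cells (5000/well) in complete medium exposed 16 h at 37 C; caspase-3/7 activity read by Caspase-Glo luminescence after 20 min at room temperature. Normalized to DMSO and 100 uM tamoxifen; AC50 from Hill fits.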

[7] = Cellular Toxicity (caspase-3) HUV-EC-C (AID 656);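 further: 0% = DMSO basal and 100% = 100 µM tamoxifen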
How it was run: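 HUV-EC-C cells (1000/well) in complete medium, compound-treated 16 h at 37 °C; caspase-3/7 activity read by Caspase-Glo 3/7 luminescence. Normalized to DMSO (basal) and 100 uM tamoxifen (100%); AC50 from Hill-equation concentration-response fits.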

[8] = Cellular Toxicity (caspase-3) SHSY5Y (AID 657)
How it was run: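 SH-SY5Y human neuroblastoma cells, 1500/well, exposed to compound for 16 hours at 37 °C in complete medium. Caspase-3/7 activity read by Caspase-Glo luminescence after 1 hr at room temperature, normalized to DMSO and 10 uM staurosporine; AC50 from Hill fit.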

[9] = Cellular Toxicity (caspase-3) BJ (AID 658);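 further: 0% = DMSO basal and 100% = 10 µM staurosporine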
How it was run: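 Caspase-Glo 3/7 luminescence, read 1 hr after reagent at room temperature, in normal BJ fibroblasts exposed 16 hours at 37 °C. AC50 values from Hill-equation concentration-response, scaled between DMSO basal and 10 uM staurosporine as 100%.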

[10] = Cellular Toxicity (caspase-3) MRC-5 (AID 659); conditions: Potency: caspase-3 activation;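 further: 0% = DMSO basal and 100% = 10 µM staurosporine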
How it was run: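 Luminescent Caspase-Glo 3/7 read-out (1 h, room temperature) after a 16 h, 37 °C compound exposure of MRC-5 lung fibroblasts at 1500 cells/well. Concentration-response AC50 from Hill equation; 0% DMSO, 100% 10 uM staurosporine.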

[11] = Cellular Toxicity (caspase-3) Mesangial (AID 660);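 further: cells exposed to compound for 16 h before the caspase read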
How it was run: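 Luminescent Caspase-Glo 3/7 readout (aminoluciferin substrate cleavage, 20 min RT) after 16 h compound exposure at 37 °C of normal human mesangial cells. Signal increase normalized between DMSO basal and 100 uM tamoxifen; Hill-equation AC50.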

[12] = Cellular Toxicity (caspase-3) H-4-II-E (AID 663);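 further: cells exposed to compound for 16 hr before readout; 0% = DMSO basal and 100% = 100 µM tamoxifen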
How it was run: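 Caspase 3/7 activation measured by luminescent aminoluciferin substrate cleavage after 16 hr compound treatment of H-4-II-E cells in complete medium. Increase normalized between DMSO (basal) and 100 uM tamoxifen (100%); Hill-equation AC50 from concentration-response.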

[13] = Cellular Toxicity (caspase-3) Hek293 (AID 664);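 further: cells exposed to compound for 16 h at 37 °C before readout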
How it was run: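 Luminescent Caspase-Glo 3/7 readout (aminoluciferin release) in HEK293 cells after 16 h compound treatment, 37 °C. Normalization: DMSO = basal, 100 uM tamoxifen = 100% stimulation. Concentration-response fitted with standard Hill equation for AC50.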

[14] = Cellular Toxicity (caspase-3) N2a (AID 665);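 further: compound exposure lasted 16 h at 37 °C before readout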
How it was run: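 Luminescent Caspase-Glo 3/7 readout in N2a mouse neuroblastoma cells after 16 h compound exposure at 37 °C. Signal scaled to DMSO (basal) and 10 uM staurosporine (100%). Concentration-response fitted with Hill equation for AC50.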

[15] = Cellular Toxicity (caspase-3) NIH 3T3 (AID 666);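 further: 0% = DMSO basal and 100% = 100 µM tamoxifen stimulation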
How it was run: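 NIH 3T3, 1000 cells/well, 5 hr settle then 16 hr compound at 37°C; Caspase-Glo 3/7, 20 min RT, luminescence. DMSO = basal, 100 uM tamoxifen = 100%. Hill-equation AC50, qHTS.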

[16] = Stat Signaling Pathway (AID 446; active means well fitted curve in either direction with a large enough effect, not every such curve was filed as active;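 further: ME-180 cervical cancer cells given 40 pM IL-6 alongside compound; SIE-controlled beta-lactamase reporter measured as 460/530 nm FRET emission ratio; on the % scale 0 is the no-effect control and ±100 the full control effect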); conditions: ME-180 (cervical carcinoma) SIE beta-lactamase reporter, IL-6 stimulated, 5 h
How it was run: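 Emission at 460 and 530 nm (excitation 405 nm) reports SIE-controlled beta-lactamase in ME-180 cells. Cells received compound with 40 pM IL-6 for 5 hrs at 37 C; data scaled between 300 pM IL-6 and 125 nM JAK-inhibitor controls.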

[17] = molecular target: 3',5'-cyclic-AMP phosphodiesterase 4B (Homo sapiens) (UniProt Q07343); assay: qHTS Assay for Inhibitors of PDE-IV (AID 607; active means well fitted activation curve with a large enough effect in the main read-out, with a control signal flat, not every such curve was filed as active; further: % of control where 0% means no effect)
3',5'-cyclic-AMP phosphodiesterase 4B (Homo sapiens), sequence (Q07343 whole entry, looked up): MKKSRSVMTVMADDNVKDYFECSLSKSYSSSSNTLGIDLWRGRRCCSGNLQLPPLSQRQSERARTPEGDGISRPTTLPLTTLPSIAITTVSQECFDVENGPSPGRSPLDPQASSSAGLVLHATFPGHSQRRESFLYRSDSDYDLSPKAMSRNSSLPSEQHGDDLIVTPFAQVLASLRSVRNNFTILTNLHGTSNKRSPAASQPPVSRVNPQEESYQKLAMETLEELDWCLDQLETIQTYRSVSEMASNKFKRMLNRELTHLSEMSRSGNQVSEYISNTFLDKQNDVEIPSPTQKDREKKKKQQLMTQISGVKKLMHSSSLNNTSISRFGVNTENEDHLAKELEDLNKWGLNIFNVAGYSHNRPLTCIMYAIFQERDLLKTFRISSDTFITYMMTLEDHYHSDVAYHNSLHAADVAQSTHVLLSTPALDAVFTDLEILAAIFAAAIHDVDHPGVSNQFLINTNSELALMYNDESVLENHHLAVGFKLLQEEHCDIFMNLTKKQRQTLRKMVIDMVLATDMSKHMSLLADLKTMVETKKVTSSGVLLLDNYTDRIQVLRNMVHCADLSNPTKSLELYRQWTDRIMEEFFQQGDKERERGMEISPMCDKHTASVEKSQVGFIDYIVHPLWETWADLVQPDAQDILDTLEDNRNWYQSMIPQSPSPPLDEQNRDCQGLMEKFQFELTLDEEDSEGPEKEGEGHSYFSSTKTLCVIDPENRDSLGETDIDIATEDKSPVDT
How it was run: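 The readout is membrane depolarisation from a cAMP-sensing CNG channel, detected with a potential dye at ex 535/em 590. Cells were HEK293-derived (endogenous PDE-IV) at 1000 cells/well, titrated up to 22.9 uM final.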

[18] = molecular target: Glucocorticoid receptor (Homo sapiens) (UniProt P04150); assay: GR-GFP Redistribution (AID 450;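 active means compounds whose dose series gives a full or clear partial fitted curve of increased nuclear translocation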; further: potency means the concentration at half of the fitted maximal effect); conditions: U2OS GR-GFP nuclear translocation, laser cytometry, 2 h
Glucocorticoid receptor (Homo sapiens), sequence (P04150 whole entry, looked up): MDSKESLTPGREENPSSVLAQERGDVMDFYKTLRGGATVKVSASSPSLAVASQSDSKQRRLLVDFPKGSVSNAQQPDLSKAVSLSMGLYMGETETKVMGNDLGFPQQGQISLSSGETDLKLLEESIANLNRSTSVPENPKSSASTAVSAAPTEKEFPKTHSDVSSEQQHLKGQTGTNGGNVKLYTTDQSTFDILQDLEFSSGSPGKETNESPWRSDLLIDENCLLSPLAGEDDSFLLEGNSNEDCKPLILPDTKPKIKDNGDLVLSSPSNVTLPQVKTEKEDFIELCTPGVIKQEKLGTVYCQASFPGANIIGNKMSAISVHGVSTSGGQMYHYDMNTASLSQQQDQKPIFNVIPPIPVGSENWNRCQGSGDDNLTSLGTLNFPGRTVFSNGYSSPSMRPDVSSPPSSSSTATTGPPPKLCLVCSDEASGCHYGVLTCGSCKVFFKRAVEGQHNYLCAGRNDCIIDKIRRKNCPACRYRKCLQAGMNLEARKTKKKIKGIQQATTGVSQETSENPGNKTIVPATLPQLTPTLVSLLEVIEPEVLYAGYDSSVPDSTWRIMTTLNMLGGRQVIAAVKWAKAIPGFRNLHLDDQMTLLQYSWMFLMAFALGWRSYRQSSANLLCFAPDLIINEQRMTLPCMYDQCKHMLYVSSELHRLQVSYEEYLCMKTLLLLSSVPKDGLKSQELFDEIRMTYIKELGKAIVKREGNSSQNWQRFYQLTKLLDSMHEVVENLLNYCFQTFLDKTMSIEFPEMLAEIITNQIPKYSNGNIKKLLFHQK

[19] = molecular target: Guanine nucleotide-binding protein G(i) subunit alpha-1 (Homo sapiens) (UniProt P63096); assay: qHTS Assay for Inhibitors of RGS12 GoLoco Motif Activity (Green Fluorophore) (AID 879);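 further: 0% = labeled peptide with Gαi1 and full inhibition = labeled peptide alone without protein; negative values mean loss of peptide binding seen as reduced polarization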
Guanine nucleotide-binding protein G(i) subunit alpha-1 (Homo sapiens), sequence (P63096 whole entry, looked up): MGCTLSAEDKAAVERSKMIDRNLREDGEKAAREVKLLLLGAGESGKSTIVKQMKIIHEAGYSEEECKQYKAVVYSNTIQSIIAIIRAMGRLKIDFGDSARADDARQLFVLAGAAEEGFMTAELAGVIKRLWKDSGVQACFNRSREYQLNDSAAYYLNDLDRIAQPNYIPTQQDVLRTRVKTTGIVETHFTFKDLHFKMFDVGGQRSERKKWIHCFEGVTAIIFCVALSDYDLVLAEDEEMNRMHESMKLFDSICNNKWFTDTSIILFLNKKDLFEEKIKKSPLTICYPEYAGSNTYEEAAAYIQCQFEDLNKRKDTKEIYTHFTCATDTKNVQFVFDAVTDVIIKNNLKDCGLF
How it was run: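 A drop in FITC polarization marked displacement of the FITC-tagged RGS12 GoLoco peptide (10 nM) from Gαi1 (50 nM). Compounds were incubated 10 min at room temperature in Tris pH 7.5 buffer containing 150 mM NaCl, 0.1 mM GDP and 0.05% NP40; unlabeled peptide titration served as control.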

[20] = molecular target: Cytochrome P450 2C9 (Homo sapiens) (UniProt P11712); assay: qHTS Assay for Inhibitors and Substrates of Cytochrome P450 2C9 (AID 883); further: nearly all actives have a fitted effect of over 60% in size; further: potency means the concentration at half of the fitted maximal effect
Cytochrome P450 2C9 (Homo sapiens), sequence (P11712 whole entry, looked up): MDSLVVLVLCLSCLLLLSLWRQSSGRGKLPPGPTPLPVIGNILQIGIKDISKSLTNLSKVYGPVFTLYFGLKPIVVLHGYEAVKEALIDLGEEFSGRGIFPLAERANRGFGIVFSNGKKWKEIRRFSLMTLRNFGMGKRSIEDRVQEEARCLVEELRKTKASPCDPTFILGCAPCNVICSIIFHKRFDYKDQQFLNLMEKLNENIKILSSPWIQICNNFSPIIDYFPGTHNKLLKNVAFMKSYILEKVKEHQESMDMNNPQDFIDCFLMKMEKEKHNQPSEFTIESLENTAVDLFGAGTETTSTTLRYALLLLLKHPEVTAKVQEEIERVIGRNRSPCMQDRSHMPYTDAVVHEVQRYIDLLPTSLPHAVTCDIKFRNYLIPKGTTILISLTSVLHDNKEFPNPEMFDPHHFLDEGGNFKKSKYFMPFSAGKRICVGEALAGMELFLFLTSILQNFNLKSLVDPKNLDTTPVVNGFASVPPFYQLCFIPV
How it was run: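 Inhibition of CYP2C9 is scored as loss of luminescence, with 57uM sulphaphenazole defining 100% inhibition. Substrate Luciferin-H is used at 100uM, equal to its KM; enzyme at 10nM in 25mM KPO4, 60 min at 37C with NADPH regeneration.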

O=C1c2c(O)cccc2Cc2cccc(O)c21
inactive: Potency [1] | Potency [2] | Potency [3] | Potency [4] | Potency [5] | Potency [6] | outcome [7] | outcome [8] | outcome [9] | Potency [10] | outcome [11] | outcome [12] | outcome [13] | outcome [14] | outcome [15]

CCCCN1CCCC[C@H]1C(=O)Nc1c(C)cccc1C
inactive: activity, negative = inhibition ([16]; at 17.2 µM (top of the series)) 1.67% | Potency [1] | outcome [17]

CC12CCC(CC1)C(C)(C)O2
inactive: Potency [1] | Potency [2] | Potency [3] | Potency [4] | Potency [5] | Potency [6] | outcome [7] | outcome [8] | outcome [9] | Potency [10] | outcome [11] | outcome [12] | outcome [13] | outcome [14] | outcome [15]

Cc1cc2nc3c(=O)[nH]c(=O)nc-3n(C[C@H](O)[C@H](O)[C@H](O)CO)c2cc1C
inactive: Potency [1] | Potency [2] | Potency [3] | Potency [4] | Potency [5] | Potency [6] | outcome [7] | outcome [8] | outcome [9] | Potency [10] | outcome [11] | outcome [12] | outcome [13] | outcome [14] | outcome [15]

C=Cc1c(C)c2cc3[nH]c(cc4nc(cc5nc(cc1[nH]2)C(C)=C5CCC(=O)O)C(CCC(=O)O)=C4C)c(C)c3C=C
active: Potency [1] 0.398 µM [activator]
inactive: Potency [18] > 46 µM | outcome [17] | outcome [19]

CCCCCCCCCCCCCCCC(=O)NCCO
inactive: activity, negative = inhibition ([16]; at 38 µM (top of the series)) -2.15% | Potency [1] | outcome [17] | outcome [19]

CC1(C)[C@@H]2CC[C@@]1(C)C(=O)C2
inactive: Potency [1] | Potency [2] | Potency [3] | Potency [4] | Potency [5] | Potency [6] | outcome [7] | outcome [8] | outcome [9] | Potency [10] | outcome [11] | outcome [12] | outcome [13] | outcome [14] | outcome [15]

c1ccc2c(CC3=NCCN3)cccc2c1
inactive: activity, negative = inhibition ([16]; at 17.2 µM (top of the series)) 6.58% and 9.6% | Potency [1] | outcome [17]

C[C@]12C[C@H](O)[C@H]3[C@@H](CCC4=CC(=O)CC[C@@]43C)[C@@H]1CC[C@@H]2C(=O)CO
inactive: activity, negative = inhibition ([16]; at 17.2 µM (top of the series)) 3.29% | Potency [2] | Potency [4] | Potency [5] | Potency [6] | outcome [7] | outcome [8] | outcome [9] | Potency [10] | outcome [11] | outcome [12] | outcome [13] | outcome [14] | outcome [15]
active: Potency [18] 0.00593 µM

Cc1c(Cl)cccc1Nc1ccccc1C(=O)O
active: Potency [20] 3.16 µM
inactive: activity, negative = inhibition ([16]; at 17.2 µM (top of the series)) -15.1% and -25.4% | Potency [18] > 20.6 µM | Potency [1]

O=C(CCCN1CCN(c2ccccn2)CC1)c1ccc(F)cc1
inactive: activity, negative = inhibition ([16]; at 17.2 µM (top of the series)) -8.71% | Potency [1] | outcome [17]

CN(C)CCCN1c2ccccc2CCc2ccccc21
inactive: activity, negative = inhibition ([16]; at 17.2 µM (top of the series)) 2.6% and 1.4% | Potency [1] | outcome [19] | outcome [20]

NC(=O)c1ncn([C@@H]2O[C@H](CO)[C@@H](O)[C@H]2O)n1
active: Potency [4] 31.6 µM
inactive: Potency [1] | Potency [2] | Potency [5] | Potency [6] | outcome [7] | outcome [8] | outcome [9] | Potency [10] | outcome [11] | outcome [12] | outcome [13] | outcome [14] | outcome [15] | outcome [19]

CCCCCCCCCCCCOS(=O)(=O)O
inactive: Potency [1] | Potency [2] | Potency [3] | Potency [4] | Potency [5] | Potency [6] | outcome [7] | outcome [8] | outcome [9] | Potency [10] | outcome [11] | outcome [12] | outcome [13] | outcome [14] | outcome [15]
